# Test results from PMC7862700, “An all-to-all approach to the identification of sequence-specific readers for epigenetic DNA modifications on cytosine”.
# How the values were obtained:
# Test in all cases: DAPPL (digital affinity profiling via proximity ligation, sequencing); 10 mM Tris-HCl pH 7.5, 50 mM NaCl, 1 mM DTT, 4% glycerol, room temperature, 30 min; GST-TFs on glutathione beads, 16-mer random dsDNA library, 0.1% formaldehyde crosslink after washing; high values mean tight binding
# FLI1 = biological target: T1, FLI1 (Homo sapiens, UniProt Q01543 1-452); settings: protein: recombinant; tags: N-terminal GST; dsDNA, one strand shown
# T1 sequence: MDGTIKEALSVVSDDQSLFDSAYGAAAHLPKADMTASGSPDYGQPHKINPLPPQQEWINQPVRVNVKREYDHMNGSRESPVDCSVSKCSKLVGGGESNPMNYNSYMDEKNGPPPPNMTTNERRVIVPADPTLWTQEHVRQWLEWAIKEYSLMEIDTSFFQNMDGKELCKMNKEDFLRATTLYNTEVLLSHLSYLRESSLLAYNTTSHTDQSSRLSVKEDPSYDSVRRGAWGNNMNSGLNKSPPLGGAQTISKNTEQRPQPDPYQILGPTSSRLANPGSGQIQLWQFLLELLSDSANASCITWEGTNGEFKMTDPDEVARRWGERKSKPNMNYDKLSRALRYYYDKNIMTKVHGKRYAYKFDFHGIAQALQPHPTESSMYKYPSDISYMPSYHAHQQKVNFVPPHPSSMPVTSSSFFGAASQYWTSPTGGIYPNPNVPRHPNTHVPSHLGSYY
# Procedure, shortened: (§1)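 A tag-only sample was pooled with DNA-barcoded human transcription factors that had been expressed in yeast as GST fusions and captured on glutathione beads. The pools were incubated for 30 min at room temperature with 200 nmole of a random double-stranded 16-mer DNA library in Tris/NaCl/DTT/glycerol buffer, then washed, crosslinked with 0.1% formaldehyde, proximity-ligated (BsaI/T4 ligase, 1 h, 37 °C), PCR-amplified and sequenced on an Illumina NextSeq500. Binding signal is each hexamer's read frequency for a factor divided by its frequency for the tag-only sample.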
# ELK1 = biological target: T2, ELK1 (Homo sapiens, UniProt P19419 1-428); settings: protein: recombinant; tags: N-terminal GST; dsDNA, one strand shown
# T2 sequence: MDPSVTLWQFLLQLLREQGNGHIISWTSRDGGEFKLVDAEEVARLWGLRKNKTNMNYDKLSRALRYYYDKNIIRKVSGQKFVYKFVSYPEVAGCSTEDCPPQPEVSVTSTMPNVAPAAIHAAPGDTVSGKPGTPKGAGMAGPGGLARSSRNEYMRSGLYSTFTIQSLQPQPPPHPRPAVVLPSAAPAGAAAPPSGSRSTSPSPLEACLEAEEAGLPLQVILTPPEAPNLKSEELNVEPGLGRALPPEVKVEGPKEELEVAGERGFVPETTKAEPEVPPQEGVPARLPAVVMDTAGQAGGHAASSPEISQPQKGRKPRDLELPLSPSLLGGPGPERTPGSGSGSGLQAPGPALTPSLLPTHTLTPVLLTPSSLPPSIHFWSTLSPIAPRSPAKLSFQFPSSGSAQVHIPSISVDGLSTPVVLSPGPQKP
# Procedure, shortened: as §1
# GABPA = biological target: T3, GABPA (Homo sapiens, UniProt Q06546 1-454); settings: protein: recombinant; tags: N-terminal GST; dsDNA, one strand shown
# T3 sequence: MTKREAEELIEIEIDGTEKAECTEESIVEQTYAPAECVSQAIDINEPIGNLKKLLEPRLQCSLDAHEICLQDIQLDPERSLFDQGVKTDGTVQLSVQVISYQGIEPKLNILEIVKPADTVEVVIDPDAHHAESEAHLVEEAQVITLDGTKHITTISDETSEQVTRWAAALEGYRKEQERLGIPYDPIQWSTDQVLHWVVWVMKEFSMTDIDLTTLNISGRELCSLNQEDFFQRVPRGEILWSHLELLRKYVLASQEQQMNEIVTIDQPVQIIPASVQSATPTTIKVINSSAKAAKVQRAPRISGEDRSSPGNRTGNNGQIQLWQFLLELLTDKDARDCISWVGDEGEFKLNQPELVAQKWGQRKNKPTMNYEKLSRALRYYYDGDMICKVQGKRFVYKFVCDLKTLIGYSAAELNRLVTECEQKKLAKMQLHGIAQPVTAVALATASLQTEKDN
# Procedure, shortened: as §1
# ERG = biological target: T4, ERG (Homo sapiens, UniProt P11308 1-479); settings: protein: recombinant; tags: N-terminal GST; dsDNA, one strand shown
# T4 sequence: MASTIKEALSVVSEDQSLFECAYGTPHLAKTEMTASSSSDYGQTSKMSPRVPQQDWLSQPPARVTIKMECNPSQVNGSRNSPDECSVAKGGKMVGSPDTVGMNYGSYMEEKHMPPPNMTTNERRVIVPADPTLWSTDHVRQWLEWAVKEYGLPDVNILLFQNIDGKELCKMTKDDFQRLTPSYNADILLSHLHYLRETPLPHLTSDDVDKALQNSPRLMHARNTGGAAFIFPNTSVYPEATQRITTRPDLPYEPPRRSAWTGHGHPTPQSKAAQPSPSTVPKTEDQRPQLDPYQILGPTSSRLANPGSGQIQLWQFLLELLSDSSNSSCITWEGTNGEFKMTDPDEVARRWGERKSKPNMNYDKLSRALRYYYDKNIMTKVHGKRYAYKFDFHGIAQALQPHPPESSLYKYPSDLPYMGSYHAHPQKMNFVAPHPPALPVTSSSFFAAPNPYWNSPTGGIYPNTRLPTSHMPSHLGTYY
# Procedure, shortened: as §1
# ELF1 = ELF1 (Homo sapiens, UniProt P32519 1-619); settings: protein: recombinant; tags: N-terminal GST; dsDNA, one strand shown
# Procedure, shortened: as §1
# EHF = biological target: T5, EHF (Homo sapiens, UniProt Q9NZC4 1-300); settings: protein: recombinant; tags: N-terminal GST; dsDNA, one strand shown
# T5 sequence: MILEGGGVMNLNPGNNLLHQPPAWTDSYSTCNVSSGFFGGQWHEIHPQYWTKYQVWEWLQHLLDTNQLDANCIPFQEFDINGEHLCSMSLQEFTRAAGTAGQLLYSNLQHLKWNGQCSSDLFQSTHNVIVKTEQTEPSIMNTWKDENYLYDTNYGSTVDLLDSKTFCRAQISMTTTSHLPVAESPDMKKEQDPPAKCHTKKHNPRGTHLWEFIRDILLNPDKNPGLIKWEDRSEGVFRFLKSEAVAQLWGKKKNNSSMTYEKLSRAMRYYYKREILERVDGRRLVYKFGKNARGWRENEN
# Procedure, shortened: as §1
# SPI1 = SPI1 (Homo sapiens, UniProt P17947 1-270); settings: protein: recombinant; tags: N-terminal GST; dsDNA, one strand shown
# Procedure, shortened: as §1
# SPIB = SPIB (Homo sapiens, UniProt Q01892 1-262); settings: protein: recombinant; tags: N-terminal GST; dsDNA, one strand shown
# Procedure, shortened: as §1
# ELK3 = biological target: T6, ELK3 (Homo sapiens, UniProt P41970 1-407); settings: protein: recombinant; tags: N-terminal GST; dsDNA, one strand shown
# T6 sequence: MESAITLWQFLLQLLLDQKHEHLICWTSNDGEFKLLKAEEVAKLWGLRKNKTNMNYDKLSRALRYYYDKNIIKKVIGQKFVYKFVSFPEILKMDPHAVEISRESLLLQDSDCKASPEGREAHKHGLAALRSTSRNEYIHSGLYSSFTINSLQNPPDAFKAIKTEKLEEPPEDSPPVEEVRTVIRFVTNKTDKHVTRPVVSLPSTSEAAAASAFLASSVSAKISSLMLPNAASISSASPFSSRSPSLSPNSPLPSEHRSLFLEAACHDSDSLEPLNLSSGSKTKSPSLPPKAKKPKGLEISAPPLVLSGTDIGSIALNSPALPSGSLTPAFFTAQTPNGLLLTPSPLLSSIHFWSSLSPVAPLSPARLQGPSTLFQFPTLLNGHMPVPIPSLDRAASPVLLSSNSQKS
# Procedure, shortened: as §1
# FEV = biological target: T7, FEV (Homo sapiens, UniProt Q99581 1-238); settings: protein: recombinant; tags: N-terminal GST; dsDNA, one strand shown
# T7 sequence: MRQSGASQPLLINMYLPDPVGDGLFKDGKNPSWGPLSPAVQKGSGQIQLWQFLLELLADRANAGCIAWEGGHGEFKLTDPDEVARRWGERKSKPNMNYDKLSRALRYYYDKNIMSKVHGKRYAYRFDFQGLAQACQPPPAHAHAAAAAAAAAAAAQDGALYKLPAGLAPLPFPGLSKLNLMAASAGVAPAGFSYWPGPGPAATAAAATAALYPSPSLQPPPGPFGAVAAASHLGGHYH
# Procedure, shortened: as §1
# ETV5 = ETV5 (Homo sapiens, UniProt P41161 1-510); settings: protein: recombinant; tags: N-terminal GST; dsDNA, one strand shown
# Procedure, shortened: as §1
# HSF1 = HSF1 (Homo sapiens, UniProt Q00613 1-529); settings: protein: recombinant; tags: N-terminal GST; chain copies: 3; dsDNA, one strand shown
# Procedure, shortened: as §1
# SPIC = biological target: T8, SPIC (Homo sapiens, UniProt Q8N5J4 1-248); settings: protein: recombinant; tags: N-terminal GST; dsDNA, one strand shown
# T8 sequence: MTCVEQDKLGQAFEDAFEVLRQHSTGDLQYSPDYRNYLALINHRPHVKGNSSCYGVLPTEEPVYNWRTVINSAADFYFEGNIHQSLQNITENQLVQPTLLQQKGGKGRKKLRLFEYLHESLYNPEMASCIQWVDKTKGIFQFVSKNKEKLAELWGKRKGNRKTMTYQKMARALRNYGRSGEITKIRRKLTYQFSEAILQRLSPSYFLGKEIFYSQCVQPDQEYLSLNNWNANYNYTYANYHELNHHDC
# Procedure, shortened: as §1
# ELF4 = ELF4 (Homo sapiens, UniProt Q99607 1-663); settings: protein: recombinant; tags: N-terminal GST; dsDNA, one strand shown
# Procedure, shortened: as §1
# ELK4 = biological target: T9, ELK4 (Homo sapiens, UniProt P28324-2 1-405); settings: protein: recombinant; tags: N-terminal GST; dsDNA, one strand shown
# T9 sequence: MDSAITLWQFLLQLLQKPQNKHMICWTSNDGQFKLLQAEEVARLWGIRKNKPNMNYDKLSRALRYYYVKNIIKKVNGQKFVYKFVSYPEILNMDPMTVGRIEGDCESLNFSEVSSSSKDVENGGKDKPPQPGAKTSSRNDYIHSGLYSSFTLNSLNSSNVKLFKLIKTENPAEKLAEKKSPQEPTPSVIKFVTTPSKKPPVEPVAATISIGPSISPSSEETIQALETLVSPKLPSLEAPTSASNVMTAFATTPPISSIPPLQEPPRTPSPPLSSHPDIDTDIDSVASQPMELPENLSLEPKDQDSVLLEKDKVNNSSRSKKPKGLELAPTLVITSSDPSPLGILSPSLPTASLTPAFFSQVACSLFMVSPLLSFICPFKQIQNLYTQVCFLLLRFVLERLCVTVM
# Procedure, shortened: as §1
# ETV2 = biological target: T10, ETV2 (Homo sapiens, UniProt O00321 1-342); settings: protein: recombinant; tags: N-terminal GST; dsDNA, one strand shown
# T10 sequence: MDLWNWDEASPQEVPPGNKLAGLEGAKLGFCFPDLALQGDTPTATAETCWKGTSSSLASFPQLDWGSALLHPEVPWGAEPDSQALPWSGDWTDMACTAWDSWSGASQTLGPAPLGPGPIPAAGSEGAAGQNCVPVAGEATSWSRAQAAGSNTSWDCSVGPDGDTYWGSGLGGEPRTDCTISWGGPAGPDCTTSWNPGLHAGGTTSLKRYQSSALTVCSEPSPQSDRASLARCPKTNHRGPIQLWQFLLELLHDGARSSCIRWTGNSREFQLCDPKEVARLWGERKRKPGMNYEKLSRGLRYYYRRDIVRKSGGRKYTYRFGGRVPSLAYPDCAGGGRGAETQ
# Procedure, shortened: as §1
# ELF3 = biological target: T11, ELF3 (Homo sapiens, UniProt P78545 1-371); settings: protein: recombinant; tags: N-terminal GST; dsDNA, one strand shown
# T11 sequence: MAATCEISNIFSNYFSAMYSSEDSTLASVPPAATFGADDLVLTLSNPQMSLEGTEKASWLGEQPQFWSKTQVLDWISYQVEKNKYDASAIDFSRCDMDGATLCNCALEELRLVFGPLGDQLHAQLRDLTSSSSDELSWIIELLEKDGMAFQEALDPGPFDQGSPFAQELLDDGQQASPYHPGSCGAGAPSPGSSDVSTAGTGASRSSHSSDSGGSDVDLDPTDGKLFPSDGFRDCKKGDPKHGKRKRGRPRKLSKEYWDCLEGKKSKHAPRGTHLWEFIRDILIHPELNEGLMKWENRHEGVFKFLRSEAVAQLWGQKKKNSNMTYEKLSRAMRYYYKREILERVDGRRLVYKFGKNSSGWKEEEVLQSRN
# Procedure, shortened: as §1
# CRX = CRX (Homo sapiens, UniProt O43186 1-299); settings: protein: recombinant; tags: N-terminal GST; dsDNA, one strand shown
# Procedure, shortened: as §1
# ETV1 = ETV1 (Homo sapiens, UniProt P50549 1-477); settings: protein: recombinant; tags: N-terminal GST; dsDNA, one strand shown
# Procedure, shortened: as §1
# Chain of SPIB (Q01892 whole entry): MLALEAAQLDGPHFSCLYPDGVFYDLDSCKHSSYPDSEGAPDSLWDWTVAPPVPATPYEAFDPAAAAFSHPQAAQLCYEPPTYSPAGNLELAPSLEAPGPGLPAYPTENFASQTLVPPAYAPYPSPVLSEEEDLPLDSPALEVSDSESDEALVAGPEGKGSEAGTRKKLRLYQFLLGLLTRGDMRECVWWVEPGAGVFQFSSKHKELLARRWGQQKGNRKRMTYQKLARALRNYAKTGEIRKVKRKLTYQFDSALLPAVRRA
# Chain of HSF1 (Q00613 whole entry): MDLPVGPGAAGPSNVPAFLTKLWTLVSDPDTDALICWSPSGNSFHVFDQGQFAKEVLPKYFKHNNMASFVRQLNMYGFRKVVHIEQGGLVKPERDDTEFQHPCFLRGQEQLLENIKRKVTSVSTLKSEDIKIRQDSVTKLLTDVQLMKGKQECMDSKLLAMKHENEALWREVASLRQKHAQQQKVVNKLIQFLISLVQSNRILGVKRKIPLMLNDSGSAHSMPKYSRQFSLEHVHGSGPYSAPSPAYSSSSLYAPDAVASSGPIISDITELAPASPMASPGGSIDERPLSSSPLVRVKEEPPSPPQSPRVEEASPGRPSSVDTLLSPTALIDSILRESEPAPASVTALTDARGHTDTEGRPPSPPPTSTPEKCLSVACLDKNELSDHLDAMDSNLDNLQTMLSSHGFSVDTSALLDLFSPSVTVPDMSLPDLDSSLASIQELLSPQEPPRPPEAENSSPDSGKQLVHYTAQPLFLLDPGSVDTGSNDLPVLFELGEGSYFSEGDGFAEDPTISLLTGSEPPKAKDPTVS
# Chain of CRX (O43186 whole entry): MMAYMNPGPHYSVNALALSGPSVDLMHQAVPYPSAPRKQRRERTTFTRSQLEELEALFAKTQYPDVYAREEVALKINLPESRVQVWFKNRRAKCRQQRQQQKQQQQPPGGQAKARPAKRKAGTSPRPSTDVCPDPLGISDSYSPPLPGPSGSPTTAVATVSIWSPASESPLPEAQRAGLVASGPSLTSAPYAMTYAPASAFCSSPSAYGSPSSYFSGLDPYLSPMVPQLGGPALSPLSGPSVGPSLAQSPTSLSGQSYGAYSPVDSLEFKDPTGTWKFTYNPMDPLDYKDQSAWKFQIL
# Chain of ETV5 (P41161 whole entry): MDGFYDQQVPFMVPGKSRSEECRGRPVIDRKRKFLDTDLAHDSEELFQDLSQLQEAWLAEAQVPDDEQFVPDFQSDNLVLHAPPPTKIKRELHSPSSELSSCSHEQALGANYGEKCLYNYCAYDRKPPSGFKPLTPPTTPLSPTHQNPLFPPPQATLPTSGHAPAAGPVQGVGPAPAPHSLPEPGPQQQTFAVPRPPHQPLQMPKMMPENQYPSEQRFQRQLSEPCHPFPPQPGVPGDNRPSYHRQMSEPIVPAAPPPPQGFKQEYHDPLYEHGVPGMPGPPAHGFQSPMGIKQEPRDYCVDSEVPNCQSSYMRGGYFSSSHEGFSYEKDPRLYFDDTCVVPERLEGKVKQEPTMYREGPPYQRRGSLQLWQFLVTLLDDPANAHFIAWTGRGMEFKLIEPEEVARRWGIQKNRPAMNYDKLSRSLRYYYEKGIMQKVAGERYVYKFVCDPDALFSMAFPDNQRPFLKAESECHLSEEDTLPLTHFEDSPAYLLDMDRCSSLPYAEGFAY
# Chain of ELF4 (Q99607 whole entry): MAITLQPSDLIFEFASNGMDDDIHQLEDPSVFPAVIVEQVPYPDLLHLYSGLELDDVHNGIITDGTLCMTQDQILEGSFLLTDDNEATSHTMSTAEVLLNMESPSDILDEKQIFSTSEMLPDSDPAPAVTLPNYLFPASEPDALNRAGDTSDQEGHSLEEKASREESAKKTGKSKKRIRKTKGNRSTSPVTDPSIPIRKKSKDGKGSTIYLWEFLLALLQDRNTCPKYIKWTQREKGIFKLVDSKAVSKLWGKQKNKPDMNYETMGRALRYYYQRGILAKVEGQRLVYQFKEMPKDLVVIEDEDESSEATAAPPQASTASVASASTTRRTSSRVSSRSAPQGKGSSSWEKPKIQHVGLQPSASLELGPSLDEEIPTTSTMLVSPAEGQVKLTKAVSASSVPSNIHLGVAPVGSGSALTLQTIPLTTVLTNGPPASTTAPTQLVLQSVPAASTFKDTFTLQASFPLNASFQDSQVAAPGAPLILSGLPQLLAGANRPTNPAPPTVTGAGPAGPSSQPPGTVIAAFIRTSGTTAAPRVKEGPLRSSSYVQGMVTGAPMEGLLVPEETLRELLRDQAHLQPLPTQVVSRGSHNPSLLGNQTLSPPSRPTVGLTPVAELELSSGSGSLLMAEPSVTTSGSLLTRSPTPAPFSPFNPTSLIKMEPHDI
# Chain of ETV1 (P50549 whole entry): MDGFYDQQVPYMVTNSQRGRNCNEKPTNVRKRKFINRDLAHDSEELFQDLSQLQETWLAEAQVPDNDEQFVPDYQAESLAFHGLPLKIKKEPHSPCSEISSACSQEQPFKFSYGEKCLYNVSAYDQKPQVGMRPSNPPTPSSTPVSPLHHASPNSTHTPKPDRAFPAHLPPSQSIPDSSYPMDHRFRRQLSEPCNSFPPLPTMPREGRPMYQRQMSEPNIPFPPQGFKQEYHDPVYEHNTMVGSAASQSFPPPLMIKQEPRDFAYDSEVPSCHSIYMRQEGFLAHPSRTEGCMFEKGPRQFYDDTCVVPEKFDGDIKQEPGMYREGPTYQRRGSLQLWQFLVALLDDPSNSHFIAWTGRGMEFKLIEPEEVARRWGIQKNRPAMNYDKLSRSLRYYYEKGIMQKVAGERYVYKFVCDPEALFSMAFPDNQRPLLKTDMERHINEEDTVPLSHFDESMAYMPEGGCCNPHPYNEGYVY
# Chain of ELF1 (P32519 whole entry): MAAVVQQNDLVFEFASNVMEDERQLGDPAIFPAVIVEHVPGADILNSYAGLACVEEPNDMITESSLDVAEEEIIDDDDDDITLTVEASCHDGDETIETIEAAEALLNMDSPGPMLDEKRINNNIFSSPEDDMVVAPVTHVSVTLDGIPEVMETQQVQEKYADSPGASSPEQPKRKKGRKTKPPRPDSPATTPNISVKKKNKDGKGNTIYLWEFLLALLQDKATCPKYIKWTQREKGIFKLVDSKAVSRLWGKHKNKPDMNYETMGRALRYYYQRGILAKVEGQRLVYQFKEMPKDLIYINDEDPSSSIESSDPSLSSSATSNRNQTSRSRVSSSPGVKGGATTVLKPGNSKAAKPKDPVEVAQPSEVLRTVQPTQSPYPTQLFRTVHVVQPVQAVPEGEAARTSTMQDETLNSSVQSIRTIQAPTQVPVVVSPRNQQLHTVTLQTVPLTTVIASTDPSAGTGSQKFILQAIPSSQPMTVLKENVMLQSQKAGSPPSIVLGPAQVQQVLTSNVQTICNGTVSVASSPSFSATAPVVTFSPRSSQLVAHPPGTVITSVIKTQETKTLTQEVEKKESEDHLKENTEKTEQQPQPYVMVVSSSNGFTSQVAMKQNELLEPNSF
sequence,measurement,setting,value
TTGATT,binding signal,FLI1,"1.48 fold enrichment (6-mer frequency, TF over GST control)"
same,binding signal,ELK1,"1.32 fold enrichment (6-mer frequency, TF over GST control)"
same,binding signal,GABPA,"1.31 fold enrichment (6-mer frequency, TF over GST control)"
same,binding signal,ERG,"1.29 fold enrichment (6-mer frequency, TF over GST control)"
same,binding signal,ELF1,"1.29 fold enrichment (6-mer frequency, TF over GST control)"
same,binding signal,EHF,"1.26 fold enrichment (6-mer frequency, TF over GST control)"
same,binding signal,SPI1,"1.18 fold enrichment (6-mer frequency, TF over GST control)"
same,binding signal,SPIB,"1.26 fold enrichment (6-mer frequency, TF over GST control)"
same,binding signal,ELK3,"1.2 fold enrichment (6-mer frequency, TF over GST control)"
same,binding signal,FEV,"1.18 fold enrichment (6-mer frequency, TF over GST control)"
same,binding signal,ETV5,"1.14 fold enrichment (6-mer frequency, TF over GST control)"
same,binding signal,HSF1,"1.32 fold enrichment (6-mer frequency, TF over GST control)"
same,binding signal,SPIC,"1.35 fold enrichment (6-mer frequency, TF over GST control)"
same,binding signal,ELF4,"1.25 fold enrichment (6-mer frequency, TF over GST control)"
same,binding signal,ELK4,"1.29 fold enrichment (6-mer frequency, TF over GST control)"
same,binding signal,ETV2,"1.32 fold enrichment (6-mer frequency, TF over GST control)"
same,binding signal,ELF3,"1.25 fold enrichment (6-mer frequency, TF over GST control)"
same,binding signal,CRX,"1.48 fold enrichment (6-mer frequency, TF over GST control)"
same,binding signal,ETV1,"1.27 fold enrichment (6-mer frequency, TF over GST control)"
